In ChEMBL document CHEMBL4513216, “Probing the Open Global Health Chemical Diversity Library for Multistage-Active Starting Points for Next-Generation Antimalarials” (ACS Infect Dis, 2020):
Out of some 69,000 compounds screened, about 8,600 (12%) showed an effect of 50% or more. The list comes from a sample in which strong results are over-represented; it also holds similar structures and randomly drawn compounds.

test system: Plasmodium berghei; assay: Screen against P. berghei liver stage (PbLuc), transformed with Luciferase, at 10uM; format: functional, HepG2; details: tested at 10 uM

Row | Structure (SMILES) | INHIBITION
1 | Cc1nc(C(=O)N2CCCC2c2c(C)nn(C)c2Cl)ccc1C#N (stereo not given) | 0.914%
2 | CCCN1CCCCCC1Cc1c(C(=O)NC)sc2ccccc12 (stereo not given) | 17.235%
3 | Cc1cc(CNc2ccccc2N2CCCCC2)no1 | 28.6%
4 | O=C(C1CCOCC1)N1CCO[C@H]2[C@@H](OCc3ccncc3)CC[C@@H]21 | 43.3%
5 | C=C(C)CN1CCN(Cc2cnc(-c3ccc(OC)cc3)nc2)CC1 | 44.8%
6 | N#Cc1cccc(C(=O)N2C[C@@H]3CC[C@H]2CN(C(=O)C2CCC2)C3)c1 | 28.5%
7 | Cc1cc(C(=O)NS(C)(=O)=O)c(C)n1-c1ccccc1 | 37.9%
8 | O[C@@]1(Cn2cnc(Cl)c2Cl)CCCN2CCCC[C@@H]21 | 40.3%
9 | CC(C)CCNC(=O)Cc1cnc(-n2cccc2)s1 | 37.4%
10 | Cc1noc(C)c1CN1CCC2(CC1)C(c1ccccc1)CC(=O)N2C (stereo not given) | 42.1%
11 | CCOc1ncccc1Cn1cc2[nH]cccc-2c1=O | 18%
12 | COCCO[C@H]1CCN(C(=O)c2ccsc2)[C@H]1Cc1cnn(C)c1 | -17.9%
13 | OC(CN1CCC(c2ccn[nH]2)CC1)c1cc(F)ccc1F (stereo not given) | -4.94%
14 | Cc1nc(C(=O)NS(=O)(=O)c2cccc(C#N)c2)cs1 | 61.1%
15 | CCN(C)C(=O)CCN(C)Cc1cnc(C)s1 | 50.4%
16 | CC(C)n1c(=O)[nH]c2cn(-c3ccccc3)c(=O)n21 | 6.32%
17 | CCOc1ccc2oc(-c3cnn(C)c3C)c(O)c(=O)c2c1 | 0.207%
18 | C=c1ccoc1=C1NN=C(CNCCn2cccn2)O1 | 34.1%
19 | CS(=O)(=O)N1CCCC1c1ccnc2nccn12 (stereo not given) | 10.3545%
20 | Cc1ccc(CN2Cc3c(C(=O)N4CCOCC4)nn(C)c3C2)s1 | -17.1%
21 | O=C(NCCNC(=O)c1ccc(Cl)cc1)NCCn1cccc1 | -11.9%
22 | Cc1nnc2n1CCN(Cc1csc(-c3ccsc3)n1)C2 | 14.4%
23 | O=C([C@H]1CCS(=O)(=O)[C@@H]2CN(Cc3ccc(F)cc3)C[C@H]12)N1CCCC1 | 12.7%
24 | O=C(c1cnccn1)N1CCCC2(COCCN(CC3CC3)C2)C1 (stereo not given) | 37%
25 | CC(C)(C)c1cn(C2CCN(C3CCSC3)CC2)nn1 (stereo not given) | 70.9%
26 | COCCN(Cc1ccncc1)C(=O)C1COc2ccccc2C1 (stereo not given) | 45.8%
27 | COCCNC(=O)[C@H]1CN(Cc2sccc2C)C[C@H]2OCC[C@@H]12 | -4.88%
28 | CCN(CC)C(=O)c1nnsc1-c1ccc(C)cc1 | 54.8%
29 | COC(=O)c1cccnc1N1CCC(Oc2cccc(F)c2)CC1 | 58.4%
30 | Cc1ccc(CN2CCc3ncnc(-c4ccc(F)cc4)c3CC2)o1 | 13.7%
